PLK1 PBD block: qHTS for Inhibitors of PLK1-PDB (polo-like kinase 1 - polo-box domain): Primary Screen; actives 2.8% (n = 360,000); Plk1 PBD binding of FITC phosphopeptide, fluorescence polarization; AID 720504, 2013; Potency, µM, hits mostly inhibitors; note: series mostly up to about 57 µM; nearly all actives have a fitted effect of over 65% in size
Sfp inh: qHTS Assay for Inhibitors of Bacillus subtilis Sfp phosphopantetheinyl transferase (PPTase); actives 3.5% (n = 310,000); Biochemical Sfp PPTase activity, qHTS; Potency, µM, hits mostly inhibitors;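 note: the enzyme is Sfp with the accession as filed and its product quenches rhodamine fluorescence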
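Reaction rates are the 30-min fluorescence difference (ex 525, em 598 nm) in wells containing 15 nM Sfp, 5 uM rhodamine-CoA and 12.5 uM BHQ-2-YbbR at pH 7.6 with 10 mM MgCl2.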
BAZ2B block: qHTS Assay for Inhibitors of BAZ2B. Bromodomain adjacent to zinc finger domain protein 2B (Homo sapiens), Q9UIF8. AlphaScreen BAZ2B-H3K14Ac peptide displacement. Potency, µM (series often up to 114 µM), usual class: inhibitors. actives 4.4% (n = 360,000). AID 504333, 2011; note: nearly all actives have a fitted effect of over 60% in size
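BAZ2B 50 nM plus b-H3(5-23)K14Ac 50 nM, PBS pH 7.4/0.01% Tween-20, 30 min RT; compound added (max 110 uM), 30 min RT; streptavidin donor/Ni-chelate acceptor beads 10 ug/mL final, 20 min dark; AlphaScreen read.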
HP1b binding inh: HTS for Inhibitors of HP1-beta Chromodomain Interactions with Methylated Histone Tails; AlphaScreen HP1-beta / biotin-H3K9me3 peptide binding; Chromobox protein homolog 1 (Homo sapiens), P83916; AID 540317, 2011; Potency, µM (top dose mostly 114 µM), most hits filed as inhibitors; actives 0.56% (n = 390,000); note: nearly all actives have a fitted effect of over 70% in size
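HP1-beta protein (50 nM final) preincubated 30 min at room temperature with biotinylated H3(1-18)K9me3 peptide (50 nM) in PBS pH 7.4, 0.01% Tween-20, then compound added for 30 min. AlphaScreen streptavidin donor/nickel chelate acceptor beads (10 ug/mL final), 30 min dark, luminescence read.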
JMJD2A Tudor inh: qHTS Assay for Inhibitors of JMJD2A-Tudor Domain | actives 4.4% (n = 390,000) | Lysine-specific demethylase 4A (Homo sapiens), O75164 | AID 504339, 2011 | Potency, µM (doses to about 114 µM), hits mostly inhibitors | AlphaScreen JMJD2A-Tudor / H3K4me3 peptide binding; note: nearly all actives have a fitted effect of over 50% in size
G9a inh: qHTS Assay for Inhibitors of Histone Lysine Methyltransferase G9a | Potency, µM (top dose mostly 102 µM), actives largely listed as inhibitors | AID 504332, 2011 | G9a H3K9 monomethylation, AlphaScreen, 2 h | actives 8.8% (n = 350,000); note: nearly all actives have a fitted effect of over 75% in size
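Compounds were preincubated with 20 nM G9a for 15 min, after which biotinylated H3K9 peptide (500 nM) and SAM (20 uM) started a 2 h room-temperature reaction. Monomethylated product was quantified by antibody-based AlphaScreen chemiluminescence.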
Numbers stand for hits; . = inactive; ? = inconclusive; / = no result shown; [ ] = another dose, or the depositor's remark. Most compounds without a hit are left out; they make up all but 12% or so of the library. Calls come from the whole dose curve; as a rule, active = well fitted curve in the direction sought with a large enough effect; inconclusive = small, poorly fitted or top-dose-only effect, or another doubt; inactive = no such curve, though single readings can be large; an effect the other way counts as inactive or inconclusive.

SMILES | PLK1 PBD block | Sfp inh | BAZ2B block | HP1b binding inh | JMJD2A Tudor inh | G9a inh
CC(=O)c1cccc(NC(=O)C(C)OC(=O)CCN=C2NS(=O)(=O)c3ccccc32)c1 (stereo not given) | . | / | . | . | . | .[2.33 µM]
COc1ccccc1CCNC(=O)c1ccc2nc[nH]c2c1 | . | . | 50.1µM | . | . | .
O=C(O)CC1CC(O)CCC1=O (stereo not given) | . | / | / | / | / | /
O=C(CSc1nc(NS(=O)(=O)c2ccccc2)cc(=O)[nH]1)Nc1ccc(Cl)cc1 | . | . | 79µM | . | . | 71µM
COc1ccc(S(=O)(=O)Nc2c(C(=O)O)[nH]c3ccc(OC)cc23)c(OC)c1 | 15µM | 25µM | 45µM | 45µM | 18µM | 2.2µM
CC1(C(=O)NCCC(F)(F)F)Cc2c(-c3cccc(C(F)(F)F)c3)ccnc2O1 (stereo not given) | . | / | / | / | / | /
COC(=O)c1c(-c2cccs2)csc1NC(=O)c1ccc(C(C)C)cc1 | / | / | . | . | . | 2.82µM
O=C(Nc1ccc(F)c(Cl)c1)c1ccc2c(Cl)c3c(nc2c1)CCCC3 | / | / | . | . | . | .
CC(=O)OC1CC2C(C)(C)CCC(=O)[C@@]2(C)C2CC[C@@]3(C)C(c4ccoc4)OC(=O)C4OC43[C@]12C (stereo not given in full) | / | . | / | / | / | .[2.33 µM]
Cc1ccccc1CNC(=O)c1cnc2sc(N3CCOCC3)nn2c1=O | / | / | . | . | . | .
CN1CCCC2(CCN(C(=O)c3cccn3C)CC2)C1 | / | . | / | / | / | .[12.7 µM]
Cc1ccc(CN2CCc3nc(N4CCN(c5ccccc5F)CC4)ncc3C2)cc1C | / | / | . | . | . | .
COc1ccc(CNC(=O)CSc2nc3ccc(OC)cc3[nH]2)cc1 | . | . | . | . | . | .
CCOC(=O)CCn1cnc2onc(-c3cc(OC)ccc3Cl)c2c1=O | / | / | . | . | . | .
Cc1oc(-c2ccccc2)cc1C(=O)Nc1cccc(/C=C\C(=O)O)c1 | . | . | . | . | . | 45µM
O=C(c1cccs1)N1N=C(c2ccccc2)CC1c1ccc(O)cc1 (stereo not given) | . | 20µM | . | ? | . | ?
COc1cc2c(cc1OC)/C(=C/C(=O)c1ccccc1)NCC2 | . | . | ? | . | ? | ?
Cc1ccc(S(=O)(=O)N2CCN(C(=O)CCc3c[nH]c4ccccc34)CC2)c(C)c1 | . | / | . | . | . | 8.91µM
O=C(Nc1nncs1)c1ccc2c(c1)OCO2 | . | . | . | . | . | 50µM
C[C@@H]1CCN=C(N)S1 | / | . | / | / | / | /
CCCCNc1c(-c2ccc(OC)c(SC3CCCCC3)c2)nc2cc(C)ccn12 | . | / | ? | . | 56µM | .[2.33 µM]
COC(=O)C[C@H]1C[C@H]2c3cc(NC(=O)Cc4ccncc4)ccc3O[C@H]2[C@@H](CO)O1 | . | / | / | / | / | /
CCOC(=O)C1(CCc2ccccc2)CCN(C(=O)[C@@H]2C[C@@H](C)NC(=S)N2)CC1 | . | . | . | . | . | 45µM
CC1=C(c2ccc(C)c(C)c2)S(=O)(=O)N=C1N1CCC(C(=O)NCc2ccc(N(C)C)cc2)CC1 | / | / | ? | . | ? | .
CN1CCN(C(=O)c2ccc(S(=O)(=O)N(C)c3ccccc3)cc2)CC1 | . | / | / | / | / | /
SMILES | PLK1 PBD block | Sfp inh | BAZ2B block | HP1b binding inh | JMJD2A Tudor inh | G9a inh
COc1cc(/C=N/Nc2cccc3cccnc23)cc(OC)c1O | . | 50µM | 28µM | ? | ? | 10µM
CCOC(=O)c1c(Nc2nc(C)c(C(=O)NC)s2)sc(C)c1C | . | 39.8µM | . | . | . | ?
COc1ccc2c(C)c(CC(=O)NCc3ccc(C)cc3)c(=O)oc2c1OC | / | / | . | . | . | .
Cc1[nH]c2ccc(C(=O)OC(C)C(=O)NC3CCCCC3C)cc2c1C (stereo not given) | . | / | . | . | . | .[12.7 µM]
Cn1nnnc1Sc1ncnc2scc(-c3cccc(Cl)c3)c12 | / | / | / | / | . | /
Cc1cccc2sc(N(Cc3cccnc3)C(=O)CCS(=O)(=O)c3ccccc3)nc12 | / | / | . | . | . | .
O=C(Cn1cnc2onc(-c3ccc(F)cc3)c2c1=O)Nc1ccc(F)c(Cl)c1 | / | / | . | . | . | .
CC(NC(=O)CCCN1C(=O)CCn2nc(-c3cn(C)c4ccccc34)cc21)c1ccccc1 (stereo not given) | / | / | . | . | . | .
CC(=O)N1CCCc2cc(S(=O)(=O)Nc3ccc4c(c3)OCO4)ccc21 | . | . | . | . | . | 50µM
O=C(c1ccncc1)N1CCC[C@@]2(CCN(C(c3ccccc3)c3ccccc3)C2)C1 | / | . | / | / | / | .[12.7 µM]
Cc1cccc(S(=O)(=O)c2cn(C)c3cc(N4CCC(C)CC4)c(F)cc3c2=O)c1 | / | / | . | . | . | .
CCc1c(C)nc2ccc(Br)cc2c1Cl | . | . | . | . | . | .
CC1(C)N=C(N)NC(=NCCCOc2ccc([N+](=O)[O-])cc2)N1 | . | / | / | / | / | /
CN(C)C=NC1=NN(c2cccc(C(F)(F)F)c2)CC1 | . | . | ? | . | ? | 2.2µM
Cc1ccc(-n2c(C)cc(C(=O)Cn3nc(C(=O)O)c4ccccc4c3=O)c2C)cc1 | . | . | . | . | ? | 79µM
O=C(/C=C/c1ccco1)Nc1ccccc1C(=O)O | ? | 18µM | . | . | ? | 14µM
Cc1ccc(S(=O)(=O)NC(=S)c2ccccc2)cc1 | . | / | / | . | . | /
O=C(COC(=O)CSc1ccc2ccccc2c1)NC1CC1 | . | . | . | . | . | 50.1µM
c1ccc2c(-c3nnc(SCc4cn5ccccc5n4)o3)c[nH]c2c1 | . | . | . | . | . | 8.9µM
O=C1[C@@H]2Cc3c([nH]c4ccccc34)C(c3cccc([N+](=O)[O-])c3)N2C(=O)CN1C1CCN(Cc2ccccc2)CC1 (stereo not given in full) | / | . | 25.1µM | / | / | .[0.501 µM]
COc1cc(C2C3=C(CC(c4ccco4)CC3=O)Nc3ccccc3N2C(C)=O)cc(OC)c1OC (stereo not given) | . | 18µM | ? | . | ? | ?
COc1ccc(NC(=S)N2CCc3ccccc32)cc1OC | . | . | ? | . | . | 50µM
